A number with no mark means an inactive call. Active and inactive are the calls of the source.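 How the source made its calls: active means thallium flux through the channel raised or lowered by more than 3 SD from vehicle-only wells, actives on both sides; inactive means the rest.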
Columns and labels:
Assay in all cases: modulators of BK channel variants, profiling panel, selectivity assay, cell-based, U2OS BacMam, thallium flux, beta subunits (AID 1259406);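 further: initial slope of Thallos dye fluorescence rise after thallium is added; log ratio against the mean of 0.3% DMSO vehicle wells on the same plate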
[1] = system: F380Y; conditions: at 30 µM
[2] = system: F380Y/beta1; conditions: at 30 µM
[3] = system: F380Y/beta2Delta; conditions: at 30 µM
[4] = system: F380Y/beta4; conditions: at 30 µM
[5] = biological target: Calcium-activated potassium channel subunit alpha-1 (Homo sapiens) + Leucine-rich repeat-containing protein 26 (Homo sapiens) (UniProt Q12791+Q2I0M4); conditions: F380Y/Slo1WT/gamma1, at 30 µM
[6] = system: R275C; conditions: at 30 µM
[7] = system: R275C/beta1; conditions: at 30 µM
[8] = system: R275C/beta2Delta; conditions: at 30 µM
[9] = system: R275C/beta4; conditions: at 30 µM
[10] = system: R275C/Slo1WT/beta2; conditions: at 30 µM

Chain of Calcium-activated potassium channel subunit alpha-1 (Homo sapiens) + Leucine-rich repeat-containing protein 26 (Homo sapiens) (Q2I0M4 whole entry, looked up, one chain of several): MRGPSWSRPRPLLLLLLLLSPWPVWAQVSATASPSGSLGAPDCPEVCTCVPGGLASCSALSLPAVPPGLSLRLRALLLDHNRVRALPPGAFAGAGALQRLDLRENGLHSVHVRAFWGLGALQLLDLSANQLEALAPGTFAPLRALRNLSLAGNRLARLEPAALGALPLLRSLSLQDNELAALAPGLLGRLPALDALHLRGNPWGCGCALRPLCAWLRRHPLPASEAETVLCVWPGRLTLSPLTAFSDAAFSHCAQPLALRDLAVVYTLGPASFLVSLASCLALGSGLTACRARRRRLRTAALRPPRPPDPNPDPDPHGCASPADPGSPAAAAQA

SMILES | log fold change Tl+ flux [1] | log fold change Tl+ flux [2] | log fold change Tl+ flux [3] | log fold change Tl+ flux [4] | log fold change Tl+ flux [5] | log fold change Tl+ flux [6] | log fold change Tl+ flux [7] | log fold change Tl+ flux [8] | log fold change Tl+ flux [9] | log fold change Tl+ flux [10]
Cc1ccc(C2=C(c3ccccc3)C(=O)C(c3ccccc3)=C2c2ccc(Cl)cc2)cc1 | -0.00103 | -0.0199 | 0.00394 | -0.0256 | 0.0117 | 0.0143 | -0.08 | 0.0554 | -0.0334 | -0.0207
Oc1c(Cl)c(Cl)c(Cl)c2ccccc12 | 0.503 (active) | 0.627 (active) | 0.473 (active) | 0.484 (active) | 0.395 (active) | 0.519 (active) | 0.527 (active) | 0.304 (active) | 0.702 (active) | 0.141 (active)
Cc1onc(-c2c(Cl)cccc2Cl)c1C(=O)NOC(=O)c1cccs1 | 0.00334 | 0.0153 | 0.0189 | 0.0829 | -0.0657 | -0.0156 | 0.0266 | 0.0291 | 0.0618 | -0.0647
O=C(NCCSCc1ccco1)c1cncc(Br)c1 | 0.0566 | -0.00628 | 0.00549 | 0.0375 | 0.0375 | -0.0119 | 0.0315 | 0.0453 | -0.016 | 0.024
CS(=O)(=O)NNc1c(Cl)cc(Cl)cc1Cl | 0.00053 | -0.000501 | -0.00312 | 0.0402 | 0.016 | 0.0374 | -0.0143 | 0.00102 | 0.0275 | 0.0607
O=S(=O)(CCN1CCN(Cc2ccccc2)CC1)c1ccc(F)cc1 | -0.000988 | 0.0135 | 0.0237 | 0.0241 | 0.000113 | 0.0486 | 0.0249 | 0.00728 | 0.0441 | -0.0289
CCc1ccc(C(=O)Nc2cccc(S(N)(=O)=O)c2)cc1 | -0.0133 | -0.00607 | -0.0279 | 0.0112 | 0.028 | -0.00467 | -0.00416 | -0.0306 | 0.0218 | 0.0201
COC(=O)c1cnn(C(=O)Nc2c(C)cccc2C)c1C(OC)OC | -0.0549 | -0.00196 | -0.0264 | -0.029 | 0.033 | 0.02 | -0.0504 | -0.0443 | 0.00703 | 0.00968
CC(C)(C)NC(=O)NCCO | 0.0116 | -0.0332 | 0.0577 | -0.013 | -0.0499 | -0.02 | 0.0132 | -0.014 | 0.00214 | -0.03
Cc1onc(-c2ccccc2)c1N1C(=O)CCN(C(C)C)C1=O | -0.0312 | -0.00917 | -0.0373 | -0.00603 | -0.0319 | -0.0915 (active) | 0.0435 | -0.0125 | -0.0122 | 0.000512
CCOC(=O)c1ccc(-n2sccc2=O)cc1 | -0.0987 | 0.078 | -0.0422 | -0.0664 | 0.0683 | 0.0277 | 0.179 (active) | 0.113 (active) | 0.141 (active) | 0.0482
O=C(Nc1ccc(OC(F)(F)F)cc1)Nc1cc(C(F)(F)F)ccc1N1CCOCC1 | 0.0283 | -0.00979 | 0.0491 | -0.00808 | 0.0378 | 0.022 | 0.0354 | -0.0143 | -0.0232 | -0.0238
CCOC(=O)C1CCC(C(=O)OCC)N1C(=O)Nc1ccc(Cl)cc1 (stereo not given) | 0.046 | 0.00842 | 0.0313 | -0.0525 | -0.0039 | 0.0639 | 0.0271 | 0.0385 | 0.0217 | -0.00903
Cn1c(C(F)(F)F)nnc1S(=O)(=O)Cc1ccc(-c2csnn2)cc1 | 0.0645 | 0.0098 | 0.0485 | 0.114 (active) | 0.00754 | 0.0229 | -0.0587 | 0.0374 | -0.0154 | -0.0301
O=S(=O)(Nc1ccccc1SCc1ccc2nonc2c1)c1cccs1 | -0.159 (active) | -0.065 | -0.0553 | -0.14 (active) | -0.142 (active) | -0.262 (active) | 0.0365 | -0.00587 | -0.0288 | -0.239 (active)
CCOC(=O)C1CCCN(C(=O)Nc2c(-c3ccccc3)noc2C)C1 (stereo not given) | 0.0297 | -0.0223 | -0.00149 | 0.0159 | 0.00293 | -0.0483 | -0.0144 | -0.0161 | -0.0185 | 0.00733
CSc1nc(C)nc(Sc2cccc(C(F)(F)F)c2)c1C#N | -0.0573 | 0.0287 | 0.00499 | 0.0691 | 0.0378 | -0.0292 | -0.00668 | -0.023 | 0.00747 | 0.00901
Cc1ncc(CSc2nc(C(C)(C)C)cs2)c(CO)c1O | -0.0128 | -0.0261 | -0.035 | -0.0366 | -0.0352 | -0.0209 | -0.00193 | 0.0196 | 0.00379 | -0.00882
C=CCNC(SC)=C(C#N)C(N)=O | -0.000365 | -0.02 | 0.0377 | -0.0612 | 0.0338 | -0.0174 | -0.038 | 0.00669 | -0.0131 | -0.00229
Oc1c(Cl)cc(Cl)cc1C=Nc1nccs1 | 0.115 (active) | 0.153 (active) | 0.108 (active) | 0.105 (active) | 0.0431 | -0.0362 | 0.112 (active) | 0.0936 (active) | 0.0731 | 0.0241
O=C(O)c1ccccc1C(=O)NCc1ccccc1OC(F)(F)F | -0.05 | -0.0181 | -0.0248 | 0.0063 | -0.076 | -0.0155 | -0.0505 | -0.0385 | -0.0255 | 0.0015
CC(=O)CSc1nc(SCC(C)=O)c2cnc(N3CCCC3)nc2n1 | -0.0105 | -0.0297 | -0.00118 | -0.00484 | 0.0577 | -0.0104 | -0.000725 | -0.0224 | -0.00829 | 0.0731
CN(C)c1ccc(C=NNC(N)=S)c(Cl)c1 | 0.178 (active) | 0.329 (active) | 0.177 (active) | 0.174 (active) | -0.221 (active) | -0.509 (active) | -0.285 (active) | -0.0612 | -0.244 (active) | -0.154 (active)
CC(C)(C)c1ccc(Oc2ccc(NC(=O)Nc3cccs3)cn2)cc1 | -0.105 (active) | 0.131 (active) | -0.0118 | 0.0598 | 0.0627 | 0.0691 | 0.0982 | 0.0026 | 0.026 | -0.00521
O=C(O)C(Cc1ccccc1[N+](=O)[O-])=NNc1ccccc1 | 0.0136 | 0.0239 | 0.0162 | 0.0888 | 0.0895 | 0.0387 | 0.0681 | 0.0201 | 0.0231 | 0.00699
Cc1nc(-c2n[nH]c(=S)n2C)cs1 | -0.0125 | -0.0212 | 0.0116 | -0.0241 | 0.0365 | 0.0188 | 0.00398 | 0.0232 | -0.0295 | -0.00583

Reference: PubChem BioAssay
